Reference: PubChem BioAssay AID492998 (Southern Research Specialized Biocontainment Screening …, 2010)
Screen size: about 2,300 compounds; about 550 (24%) were called active. How the calls were made is not given here. Not all results are given here. Entries that show only a call come without a potency. Potency and affinity values are given separately.

Test: Vero E6 cell cytotoxicity, dose response, cytotoxicity control for non-replicating M. tuberculosis project, secondary assay (AID 492998)
Conditions: series mostly up to 20 µM

Compound	outcome
CC(C)N1CCc2c(sc(NC(=O)CCS(=O)(=O)c3ccccc3)c2C#N)C1	inactive
CNC(=O)COC(=O)c1ccc(-c2nc3ccccc3s2)s1	inactive
COCCCC1CCN(Cc2nc(-c3ccccc3)no2)CC1	inactive
CC(C)(C)c1ccc(S(=O)(=O)NNC(=O)c2cc3ccccc3[nH]2)cc1	inactive
CC(C)(C)CC(=O)NC(=S)NCc1ccco1	inactive
CCOC(=O)COc1cc(N)c(Cl)cc1Cl	inactive
CCn1cc(C(=O)NC(C)C23CC4CC(CC(C4)C2)C3)cn1 (configuration not stated)	inactive
Cc1ccc(S(=O)(=O)N2CCC(C(=O)OCc3ccccc3)CC2)cc1C	inactive
COc1ccc2c([N+](=O)[O-])c(N3CCCC3)[nH]c2c1	inactive
Cc1ccc(OCCCCn2ccnc2)c([N+](=O)[O-])c1	inactive
Clc1ccc(-c2ccc(CNCc3ccccn3)o2)cc1	inactive
Clc1cccc(-c2ccc(CNCc3ccccn3)o2)c1	inactive
Fc1ccc(-c2ccc(CNCc3ccccn3)o2)cc1Cl	inactive
CCCc1cc(NCCCn2ccnc2)n2nc(C)c(-c3ccccc3)c2n1	inactive
O=C(Oc1ccccc1)c1cc2ccccc2o1	inactive
Cc1cc(C(=O)NNc2ccc(Cl)cc2)no1	inactive
COc1cccc(C(=O)C2CCCN(CC3=Cc4cc(OC)ccc4OC3)C2)c1 (configuration not stated)	inactive
N/C(=N\OC(=O)c1cccs1)c1ccccc1	inactive
C=CCN(CC=C)C(=O)Cc1ccc(F)cc1	inactive
O=[N+]([O-])c1ccc(Nc2ccccc2O)c2nonc12	inactive
Cc1ccc2[nH]c(C)c(CCNC(=O)c3cc4cc([N+](=O)[O-])ccc4oc3=O)c2c1	inactive
CC(NC(=O)c1cc2cc(Br)ccc2oc1=N)c1ccccc1 (configuration not stated)	inactive
CCOCCOC(=O)COc1ccc2c(-c3ccccc3)cc(=O)oc2c1	inactive
CC1=NN(C(=O)c2ccc(C)o2)C(O)(c2ccccc2)C1 (configuration not stated)	inactive
N=c1oc2ccccc2cc1C(=O)NC1CCCCCC1	inactive

Compound	outcome
O=C(NC1CCCC1)c1nc2c(nnn2Cc2cccc(Cl)c2)c(=O)[nH]1	inactive
CC(=O)c1ccc(-n2cc(-c3ccc(C(C)(C)C)cc3)[n+]3c2SCCC3)cc1	inactive
O=C(NCC(c1cccs1)N1CCOCC1)c1cc([N+](=O)[O-])cc([N+](=O)[O-])c1 (configuration not stated)	inactive
COc1ccc([N+](=O)[O-])c(S(=O)(=O)c2ccc(Cl)cc2)n1	inactive
COC(=O)CCCCCN1C(=O)/C(=C\c2ccncc2)SC1=S	inactive
COc1ccc(-c2noc(-c3cc4ccccc4oc3=O)n2)cc1	inactive
CCN(CC)c1ccc2cc(C(=O)NCc3ccc(F)cc3)c(=N)oc2c1	inactive
O=C(Nc1ccccc1F)c1ccc(Br)o1	inactive
COc1ccccc1OCC(=O)N/N=C/C=C/c1ccc([N+](=O)[O-])o1	inactive
O=C(Nc1nc2c(Cl)cccc2s1)c1ccc([N+](=O)[O-])o1	inactive
Cc1ccccc1NC(=O)c1nc[nH]c1C(=O)NCc1ccccc1	inactive
COc1ccccc1NC(=O)c1cnc(SC)nc1	inactive
N=c1oc2ccc(Cl)cc2cc1C(=O)NC1CCCCCC1	inactive
COc1cc2c(cc1OC)CN(CCC(=O)c1ccc(Br)cc1)CC2	inactive
CC1(C)C[C@H]2C=C(C=O)[C@]3(C=O)C[C@]3(C)[C@H]2C1	inactive
CCc1ccc(C(=O)COC(=O)c2ccc(Cl)nc2)cc1	inactive
O=C(OCc1nnc(-c2ccccc2)o1)c1ccc(Br)o1	inactive
Nn1c(SCCOc2ccc(Cl)cc2)nnc1-c1cccnc1	inactive
COc1ccc(C(=O)COC(=O)c2ccc([N+](=O)[O-])s2)cc1OC	inactive
COc1cc(C=O)ccc1OCCOCCOc1ccc(Cl)cc1	inactive
COC(=O)CCc1nc2c(C#N)c(-c3ccc(Cl)cc3)ccn2n1	inactive
O=C(Nc1ccc(Br)cc1)c1cc([N+](=O)[O-])cc([N+](=O)[O-])c1	inactive
O=C(NCC1CCCCC1)c1ccco1	inactive
Oc1ccccc1-c1nnc(COc2ccccc2)o1	inactive
Cc1cccc(NCCC(=O)c2ccc([N+](=O)[O-])cc2)c1C	inactive

Compound	outcome
CC12CN3CC(C)(CN(C1)C3c1ccc([N+](=O)[O-])o1)C2 (configuration not stated)	inactive
Cc1cccc(NC(=O)c2n[nH]c([N+](=O)[O-])c2Br)c1C	inactive
Cc1ccc(CCC(=O)Nc2ccc(C)c(C)c2)o1	inactive
COc1ccc(NC(=O)c2ccc(-c3ccc([N+](=O)[O-])cc3)o2)cc1OC	inactive
CC1CC(C)CN(C(=O)COC(=O)c2ccc([N+](=O)[O-])o2)C1 (configuration not stated)	inactive
O=[N+]([O-])c1ccc(CN2CCN(c3ccc(Cl)cc3)CC2)o1	inactive
Cc1cccc(CSc2nnc(-c3ccco3)o2)c1	inactive
CC(C)(C)c1ccc(OCCCC(=O)NC2=NCCS2)cc1	inactive
Cc1ccc(NC(=O)COc2ccccc2)cc1Cl	inactive
O=C(NCCC1=CCCCC1)c1coc(=O)c(Br)c1	inactive
O=C(COC(=O)c1ccc(Br)o1)Nc1ncc([N+](=O)[O-])s1	inactive
COC(=O)c1ccc(COC(=O)CCS(=O)(=O)c2ccc(C)cc2)cc1	inactive
CCOC(=O)CC(=O)Nc1ccc(C(=O)OCC)cc1	inactive
C=CCc1ccc2oc(C(=O)OCC)cc(=O)c2c1O	inactive
CCNC(=O)NC(=O)C(C)OC(=O)CCCSc1nc2ccccc2s1 (configuration not stated)	inactive
Cc1cccc(C)c1NC(=O)COC(=O)CCc1c[nH]c2ccccc12	inactive
O=S1(=O)N=C(N/N=C/C=C/c2ccccc2)c2ccccc21	inactive
Cc1cc(C(=O)N/N=C/c2ccc([N+](=O)[O-])o2)c(C)o1	inactive
O=C(Nc1ccc([N+](=O)[O-])cc1)c1ccc(Cn2cc([N+](=O)[O-])cn2)cc1	inactive
O=C(Nc1ccccc1F)c1ccc(CSc2ccccc2)o1	inactive
Cc1ccc(NC(=O)c2noc(C(C)C)c2[N+](=O)[O-])cc1	inactive
Cc1cc(C)c(C(=O)COC(=O)c2ccc([N+](=O)[O-])o2)cc1C	inactive
COCCn1c(C)cc(C(=O)COC(=O)c2ccc([N+](=O)[O-])o2)c1C	inactive
Cc1[nH]c2ccccc2c1C(=O)C(C)OC(=O)c1ccc([N+](=O)[O-])o1 (configuration not stated)	inactive
CCCCC1CCC(C(=O)Nc2ccc(S(=O)(=O)Nc3nccs3)cc2)CC1 (configuration not stated)	inactive

Compound	outcome
CCCOC(=O)c1ccc(NC(=O)c2ccccc2OC)cc1	inactive
CCOC(=O)C1CCN(Cc2ccc(-c3ccccc3)cc2)CC1	inactive
OC(C#CCN1CCOCC1)c1cccs1 (configuration not stated)	inactive
C=CCNc1nnc(Sc2ncccc2[N+](=O)[O-])s1	inactive
S=C1CN=C(c2ccccc2)c2cc(Cl)ccc2N1	inactive
CC(C)Oc1ccc(C(=O)CCN2CCCCC2)cc1	inactive
Cc1ccc(CCC(=O)Nc2cc(Cl)ccc2Cl)o1	inactive
CCOc1ccc(CC(=O)N2N=C(C)CC2(O)C(F)(F)F)cc1 (configuration not stated)	inactive
CCn1nnc(NC(=O)c2ccc(-c3ccc(Cl)cc3)o2)n1	inactive
O=C(c1ccc([N+](=O)[O-])o1)N1CCN(Cc2ccccc2)CC1	inactive
CCn1nnc(NC(=O)COc2ccc(C3CCCCC3)cc2)n1	inactive
Cc1ccc(OCC(=O)N/N=C/c2ccc([N+](=O)[O-])o2)cc1	inactive
O=C(NCc1ccc(F)cc1)c1ccc(Br)o1	inactive
O=C(NCCC1=CCCCC1)c1ccc(F)cc1	inactive
O=C(CCC1CCCC1)Nc1ccc(Br)cn1	inactive
O=C(c1cc(F)ccc1F)C1CCCN(Cc2ccc3nonc3c2)C1 (configuration not stated)	inactive
CC(C)Cn1c(N)c(C(=O)COC(=O)c2cnc(Cl)c(Cl)c2)c(=O)n(C)c1=O	inactive
COc1cc(N=c2ssnc2Cl)cc(OC)c1	inactive
CCOC(=O)COc1ccc2c(=O)cc(-c3ccccc3)oc2c1	inactive
COC(=O)C(C)Oc1ccc2cc(-c3ccccc3)c(=O)oc2c1 (configuration not stated)	inactive
Cc1ccccc1OCC(=O)OCC(=O)c1ccc[nH]1	inactive
COc1cccc(OCc2nnc(-c3cccs3)o2)c1	inactive
Fc1ccc(-c2nnc(-c3ccc(F)cc3)o2)cc1	inactive
Fc1ccc(-c2nnc(CSc3nnc(-c4cccs4)o3)o2)cc1	inactive
Cc1ccc(-c2nnc(-c3cccs3)o2)cc1	inactive

Compound	outcome
Cc1cc(C(=O)N/N=C/c2ccc(OC(=O)c3ccccc3Br)cc2)n[nH]1	inactive
Oc1oc(-c2ccco2)nc1C=Nc1cccc(Cl)c1	inactive
CCc1cc(C(c2ccncc2)N2CCN(C)CC2)c(NC(=O)c2ccccc2)s1 (configuration not stated)	inactive
CCOC(=O)C1(CC2CCCCO2)CCN(Cc2nccn2-c2ccc(OC)cc2)CC1 (configuration not stated)	inactive
COC12C(COC(N)=O)C3=C(C(=O)C(C)=C(N)C3=O)N1CC1C2N1C (configuration not stated)	inactive
c1ccc(C2=Nc3ccccc3OC2)cc1	inactive
Cc1cc2nc(/N=C(\N)NC(=O)C(C)C)nc(C)c2cc1C	inactive
Cc1ccc2nc(CCc3nc4ccc(C)cc4[nH]3)[nH]c2c1	inactive
CC(C)OC(=O)CCCCCN1C(=O)CSC1=S	inactive
O=C(Nc1ccccn1)c1ccc(C(=O)c2ccccc2)cc1	inactive
CCCCNC(=O)COC(=O)c1cc(Br)ccc1Cl	inactive
Cc1[nH]n2c(=O)c3c(nc2c1-c1ccccc1)CCCC3	inactive
CCOC(=O)COc1ccc2c(c1)C(=O)CC1(CCCCC1)O2	inactive
O=C(COc1ccc(Cl)cc1)Nc1ccccc1Cl	inactive
CC1=NN(C(=O)COc2ccccc2C)C(O)(c2ccc(Cl)cc2)C1 (configuration not stated)	inactive
Cc1cc(Cl)ccc1NNC(=O)c1c(C)noc1C	inactive
O=C(N/N=C/C=C/c1cccc([N+](=O)[O-])c1)c1ccncc1	inactive
O=C(Oc1cccc2cccnc12)c1cccc([N+](=O)[O-])c1	inactive
COc1ccc(C(=O)NN/C(C)=C/C(=O)c2ccccc2)cc1	inactive
Cc1ccc(CSCCNC(=O)c2cccc([N+](=O)[O-])c2)cc1	inactive
COc1cccc(OCCNC(=O)c2cc([N+](=O)[O-])cc([N+](=O)[O-])c2)c1	inactive
O=C(N/N=C/c1ccccn1)c1cccc([N+](=O)[O-])c1	inactive
